# Structures can show the parent of a compound that is named as a salt. ± gives the standard deviation of the averaged measurements.
# How the values were obtained:
# [1] = test system: Saccharomyces cerevisiae BY4741 SeMeCo community; test: z-score of prototroph abundance vs DMSO median; higher = larger share of this subpopulation than in DMSO controls; details: 10 µM; 24 h; SM minimal medium; subpopulation (auxotrophy): Prototroph
# In short: (§1)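 A community of Saccharomyces cerevisiae BY4741 was built from four plasmids that each restored one auxotrophy and encoded a distinct fluorescent protein. Pre-grown overnight to OD600 1.0 and diluted to 0.3, it was dispensed at 70 µl into 384-well plates acoustically predosed with library drugs for a final 10 µM, and grown 24 h in minimal SM medium. Cells were then paraformaldehyde-fixed and imaged by automated confocal microscopy. Thresholds and autofluorescence correction came from single-auxotroph fluorescent strains, and each subpopulation's abundance was scored as a z-score relative to the vehicle-well median.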
# [2] = test system: Saccharomyces cerevisiae BY4741 SeMeCo community; test: z-score of subpopulation abundance vs DMSO median, subpopulation auxotrophic for M; higher = larger share of this subpopulation than in DMSO controls; details: 10 µM; 24 h; SM minimal medium; subpopulation (auxotrophy): M
# In short: as §1
# [3] = test system: Saccharomyces cerevisiae BY4741 SeMeCo community; test: z-score of subpopulation abundance vs DMSO median, subpopulation auxotrophic for L; higher = larger share of this subpopulation than in DMSO controls; details: 10 µM; 24 h; SM minimal medium; subpopulation (auxotrophy): L
# In short: as §1
# [4] = test system: Saccharomyces cerevisiae BY4741 SeMeCo community; test: z-score of subpopulation abundance vs DMSO median, subpopulation auxotrophic for U; higher = larger share of this subpopulation than in DMSO controls; details: 10 µM; 24 h; SM minimal medium; subpopulation (auxotrophy): U
# In short: as §1
# [5] = test system: Saccharomyces cerevisiae BY4741 SeMeCo community; test: z-score of subpopulation abundance vs DMSO median, subpopulation auxotrophic for H; higher = larger share of this subpopulation than in DMSO controls; details: 10 µM; 24 h; SM minimal medium; subpopulation (auxotrophy): H
# In short: as §1
# [6] = test system: Saccharomyces cerevisiae BY4741 SeMeCo community; test: z-score of subpopulation abundance vs DMSO median, subpopulation auxotrophic for LU; higher = larger share of this subpopulation than in DMSO controls; details: 10 µM; 24 h; SM minimal medium; subpopulation (auxotrophy): LU
# In short: as §1
# [7] = test system: Saccharomyces cerevisiae BY4741 SeMeCo community; test: z-score of subpopulation abundance vs DMSO median, subpopulation auxotrophic for LM; higher = larger share of this subpopulation than in DMSO controls; details: 10 µM; 24 h; SM minimal medium; subpopulation (auxotrophy): LM
# In short: as §1
# [8] = test system: Saccharomyces cerevisiae BY4741 SeMeCo community; test: z-score of subpopulation abundance vs DMSO median, subpopulation auxotrophic for HM; higher = larger share of this subpopulation than in DMSO controls; details: 10 µM; 24 h; SM minimal medium; subpopulation (auxotrophy): HM
# In short: as §1
# [9] = test system: Saccharomyces cerevisiae BY4741 SeMeCo community; test: z-score of subpopulation abundance vs DMSO median, subpopulation auxotrophic for HU; higher = larger share of this subpopulation than in DMSO controls; details: 10 µM; 24 h; SM minimal medium; subpopulation (auxotrophy): HU
# In short: as §1
# [10] = test system: Saccharomyces cerevisiae BY4741 SeMeCo community; test: z-score of subpopulation abundance vs DMSO median, subpopulation auxotrophic for UM; higher = larger share of this subpopulation than in DMSO controls; details: 10 µM; 24 h; SM minimal medium; subpopulation (auxotrophy): UM
# In short: as §1
# [11] = test system: Saccharomyces cerevisiae BY4741 SeMeCo community; test: z-score of subpopulation abundance vs DMSO median, subpopulation auxotrophic for HL; higher = larger share of this subpopulation than in DMSO controls; details: 10 µM; 24 h; SM minimal medium; subpopulation (auxotrophy): HL
# In short: as §1
# [12] = test system: Saccharomyces cerevisiae BY4741 SeMeCo community; test: z-score of subpopulation abundance vs DMSO median, subpopulation auxotrophic for HLU; higher = larger share of this subpopulation than in DMSO controls; details: 10 µM; 24 h; SM minimal medium; subpopulation (auxotrophy): HLU
# In short: as §1
# [13] = test system: Saccharomyces cerevisiae BY4741 SeMeCo community; test: z-score of subpopulation abundance vs DMSO median, subpopulation auxotrophic for LUM; higher = larger share of this subpopulation than in DMSO controls; details: 10 µM; 24 h; SM minimal medium; subpopulation (auxotrophy): LUM
# In short: as §1
# [14] = test system: Saccharomyces cerevisiae BY4741 SeMeCo community; test: z-score of subpopulation abundance vs DMSO median, subpopulation auxotrophic for HLUM; higher = larger share of this subpopulation than in DMSO controls; details: 10 µM; 24 h; SM minimal medium; subpopulation (auxotrophy): HLUM
# In short: as §1
# [15] = test system: Saccharomyces cerevisiae BY4741 SeMeCo community; test: mean cell size (pixel area) (pixels); higher = larger cells; details: 10 µM; 24 h; SM minimal medium
# In short: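 A four-plasmid fluorescent Saccharomyces cerevisiae BY4741 community was tested; each plasmid complements one auxotrophy and carries a fluorescent marker. An overnight preculture at OD600 = 1.0 was diluted to OD600 = 0.3, and 70 µl was added to 384-well plates acoustically predosed with drug (final 10 µM) in SM medium for 24 h. Cells were fixed with paraformaldehyde and imaged by automated confocal microscopy, with analysis in Harmony. Mean cell pixel area per well is averaged over 3 replicates. Same SeMeCo high-content imaging drug screen: Selleck FDA-approved drugs at 10 µM, 24 h in SM medium, 384-well plates, 3 replicates.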
# [16] = test system: Saccharomyces cerevisiae BY4741 SeMeCo community; test: z-score of subpopulation abundance vs DMSO median, subpopulation auxotrophic for HLM; higher = larger share of this subpopulation than in DMSO controls; details: 10 µM; 24 h; SM minimal medium; subpopulation (auxotrophy): HLM
# In short: as §1
# [17] = test system: Saccharomyces cerevisiae BY4741 SeMeCo community; test: z-score of subpopulation abundance vs DMSO median, subpopulation auxotrophic for HUM; higher = larger share of this subpopulation than in DMSO controls; details: 10 µM; 24 h; SM minimal medium; subpopulation (auxotrophy): HUM
# In short: as §1
Compound,z-score of prototroph abundance [1],z-score of subpopulation abundance [2],z-score of subpopulation abundance [3],z-score of subpopulation abundance [4],z-score of subpopulation abundance [5],z-score of subpopulation abundance [6],z-score of subpopulation abundance [7],z-score of subpopulation abundance [8],z-score of subpopulation abundance [9],z-score of subpopulation abundance [10],z-score of subpopulation abundance [11],z-score of subpopulation abundance [12],z-score of subpopulation abundance [13],z-score of subpopulation abundance [14],mean cell size [15],z-score of subpopulation abundance [16],z-score of subpopulation abundance [17]
N/C(=N\N=C\c1ccc(Cl)cc1)N/N=C/c1ccc(Cl)cc1 [Robenidine Hydrochoride],-8.77,9.06,-1.06,-2.96,5.77,-2.55,5.64,11.4,-0.45,6.84,6.84,0.81,7.91,18.1,–,–,–
CCOC(=O)C1=C(C)NC(C)=C(C(=O)OC)C1c1cccc([N+](=O)[O-])c1 (stereo not drawn) [Nitrendipine],0.18,-0.21,–,1.29,–,-0.48,-1.23,-0.08,1.51,0.62,-0.8,-0.48,-1.36,-1.04,12.5 ± 0.13,-0.87,0.52
CN(C)CCc1c[nH]c2ccc(Cn3cncn3)cc12 [Rizatriptan Benzoate],0.05,-0.1,–,-0.69,–,0.31,1.18,0.65,-0.96,-1.14,0.75,0.78,-0.44,0.89,12.63 ± 0.099,0.35,-0.59
CCC(=O)c1c(O)cc(O)cc1O [Flopropione],0.7,0.69,-0.09,-0.13,0.18,-0.57,–,0.19,1.06,0.25,-0.4,-0.08,-0.46,-0.26,12.5 ± 0.18,–,-0.23
O=C(O)CCC(=O)c1ccc(-c2ccccc2)cc1 [Fenbufen],-0.31,0.67,0.14,0.32,0.71,1.1,–,–,0.87,-0.92,–,-0.12,-0.23,0.69,12.8 ± 0.18,–,–
CCN(CC)CCOC(=O)c1ccc(N)cc1Cl [Chloroprocaine HCl],-0.55,0.42,0.95,0.25,-0.3,0.13,0.62,-0.02,-0.26,–,-0.09,0.39,0.45,–,12.51 ± 0.1,–,–
CCc1c(C)[nH]c2c1C(=O)C(CN1CCOCC1)CC2 (stereo not drawn) [Molindone hydrochloride],0.46,-0.61,0.73,-0.6,-0.43,-0.32,-0.16,-0.54,-0.73,-0.67,0.22,0.45,-0.28,0.04,12.2 ± 0.13,–,–
CC1(C)S[C@@H]2[C@H](NC(=O)[C@H](N)c3ccc(O)cc3)C(=O)N2[C@H]1C(=O)O [Amoxicillin],-0.05,0.35,-0.63,0.14,0.05,0.41,–,0.32,0.65,0.46,–,0.39,0.09,0.49,12.6 ± 0.28,–,0.4

# From the supplement of paper PMC8975748
